# Assay results taken from PubChem BioAssay (EPA / NIEHS).
# Activity calls are given as the source filed them. How the source made its calls: active means hit-call score of the fitted dose curve at least 0.9, where 1 is the maximum; inactive means score below 0.9.
# Test: CEETOX_H295R_MTT_cell_viability: Viability Assessment in the CeeTox HT-H295R MTT Assay (AID 2283718);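 on AC50: curve fitted both ways so AC50 may mark viability loss or gain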
# Description: CEETOX_H295R is a cell-based, multiplexed-readout assay that uses H295R, a human adrenal gland cell line, with measurements taken at 48 hours after chemical dosing in a 96-well plate.CEETOX_H295R_MTT_cell_viability is one of 23 assay component(s) measured or calculated from the CEETOX_H295R assay. It is designed to make measurements of cell number, a form of viability reporter, as detected with […] signals by MTT cytotoxicity assay technology.The assay component endpoint CEETOX_H295R_MTT_cell_viability was analyzed with bidirectional fitting relation to DMSO as the negative control and baseline of activity. Using a type of viability reporter in the MTT cytotoxicity assay, gain or loss-of-signal activity can be used to monitor cellular processes to understand changes in proliferation. To generalize the intended target to other relatable targets, this assay endpoint is annotated to cell cycle, where the subfamily is proliferation.
# Cell culture and media preparation procedures were conducted in accordance with OECD Test No. 456 guidelines, with minor modifications. H295R cells (ATCC CRL-2128) were expanded for 5 passages and frozen in batches in liquid nitrogen. Prior to the steroidogenesis assay, H295R cells were thawed and passed at least 4 times. The maximum passage was 10. Cells were maintained in a 1:1 mixture of DMEM/F12 supplemented with 5ml/L ITS+ Premix (BD Bioscience) and 12.5 ml/L Nu-Serum (BD Bioscience). After seeding cells into 96-well plates at 50-60% confluency, cells were allowed to adhere overnight. Prior to chemical testing, culture medium was replaced with 175 uL medium containing 10 uM forskolin to stimulate steroidogenesis for 48 hours. Following prestimulation, forskolin medium was replaced with medium containing test chemical solubilized in DMSO (ensuring a final concentration of 0.1% DMSO). Test chemicals were incubated for 48 hours, then the medium was removed and split into 2 vials containing approximately 75uL each, and stored at -80 C prior to hormone analysis. For steroid quantification, media samples were shipped to OpAns, LLC (Durham, NC) on dry ice, and samples were thawed to room temperature prior to liquid-liquid extraction. Steroid hormones were extracted from media samples using methyl tertbutyl ether (MTBE). An extra derivatization with dansyl chloride was included for estrogen (estrone and estradiol) detection only. Steroid hormones were separated by HPLC, eluted using a reverse phase C18 gradient with electrospray positive ionization, followed by quantification by tandem mass spectrometry (MS/MS). Data were acquired on a MassHunter Workstation Acquisition version B03.01 (Agilent Technologies, Inc.) and processed using MassHunter Quantitative Analysis for QQQ. Accuracy was determined for each hormone analyte from 3 standards to determine upper and lower limits of quantification (ULOQ and LLOQ, respectively) using a 7-point standard curve. Precision and accuracy of the extraction and quantification methods were calculated as the percent relative standard deviation (%RSD) of the spiked standards and percent spiked standard recovered, respectively. The goal was to achieve 100% accuracy (i.e., recover all spiked-in standard at quantification with minimal loss during run time) and good precision (i.e., have %RSD <15% to ensure reproducibility). Test medium was removed following chemical exposure, and cell viability was evaluated in the same wells by MTT. MTT procedures were as follows: after removal of test medium, 500 uL of 0.5 mg/ml of 3-[4,5-dimethylthiazol-2-y]2,5-diphenyltetrazoliumbromide solution was added to the cells. Following a 4-hour incubation at 37 C and 5% CO2 to allow formazan-crystal formation, the MTT solution was removed and blue formazan salt crystals were solubilized using 500uL anhydrous isopropanol with shaking for 20 minutes. Absorbance was read at 570 and 650nm using a Packard Fusion microplate reader. […]
SMILES,outcome,AC50
c1ccc2c(c1)-c1cccc3cccc-2c13,inactive,
CC(C)COC(=O)c1ccccc1C(=O)OCC(C)C,inactive,
CCCCCCCCCCCCCN1CC(C)OC(C)C1 (stereo not given),inactive,
Cc1cc(N=Nc2ccccc2C)ccc1N,inactive,
Nc1ccc(Cc2ccc(N)cc2)cc1,,2.04 µM (active)
CCCCCOC(=O)c1ccccc1C(=O)OCCCCC,inactive,
[As]#[In],inactive,
Cc1ccc(N=C=O)cc1N=C=O,inactive,
Nc1ccc(N=Nc2ccccc2)cc1,inactive,
CC(C)N(Cc1ccccc1)C(=O)C(C)(C)C,inactive,
Cc1cccc(N)c1N,,1.07 µM (active)
C[C@]12C=CC3=C4CCC(=O)C=C4CC[C@H]3[C@@H]1CC[C@@H]2O,inactive,
Nc1ccc(Oc2ccc(N)cc2)cc1,inactive,
Brc1ccc(Oc2ccccc2)cc1,inactive,
CNC(=O)Oc1cccc2c1OC(C)(C)C2,,1.52 µM (active)
O=P(OCCCl)(OCCCl)OCCCl,inactive,
CCC(C)c1ccc(O)cc1 (stereo not given),inactive,
Oc1ccc2ccc3cccc4ccc1c2c34,inactive,
O=C(Nc1ccccc1)c1ccccc1I,inactive,
CC(C)(O)c1cnn2c(-c3ccc(F)c(-c4c(F)cccc4C#N)c3)cnc2n1,inactive,
Cn1cc(-c2ccccc2)c(=O)c(-c2cccc(C(F)(F)F)c2)c1,inactive,
Nc1ccc(Cl)cc1N,inactive,
CCOC(=O)[C@]1(c2ccccc2)Oc2ccccc2[C@@H]1N,inactive,
COP(=S)(OC)SCN1C(=O)c2ccccc2C1=O,inactive,
CCOc1cccc(C2(N3CCN(c4ccccc4)CC3)CCC(C)CC2)c1 (stereo not given),inactive,
CCCCOC(=O)c1ccccc1C(=O)OCc1ccccc1,inactive,
c1ccc(N=Nc2ccccc2)cc1,inactive,
C=CCc1ccc2c(c1)OCO2,inactive,
CC(C)(C)C(O)(CCc1ccc(Cl)cc1)Cn1cncn1 (stereo not given),inactive,
Cc1ccc(N)c(N)c1,inactive,
